Screening results as filed in PubChem.
FLuc modulator = qHTS profiling assay for firefly luciferase inhibitor/activator using purifed enzyme and Km concentrations of substrates (counterscreen for miR-21 project) | actives 6.9% (n = 360,000) | AID 588342, 2011 | purified FLuc, Km substrates, luminescence inhibition | Potency, µM (top dose mostly 57.5 µM), without a hit: top-dose activity change, negative = inhibition, usual class: inhibitors | Luciferin 4-monooxygenase (Photinus pyralis), P08659;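 further: plate controls were vehicle for no effect and reference inhibitor for full effect; nearly all actives have a fitted effect of over 55% in size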
Target sequence (P08659 whole entry, looked up): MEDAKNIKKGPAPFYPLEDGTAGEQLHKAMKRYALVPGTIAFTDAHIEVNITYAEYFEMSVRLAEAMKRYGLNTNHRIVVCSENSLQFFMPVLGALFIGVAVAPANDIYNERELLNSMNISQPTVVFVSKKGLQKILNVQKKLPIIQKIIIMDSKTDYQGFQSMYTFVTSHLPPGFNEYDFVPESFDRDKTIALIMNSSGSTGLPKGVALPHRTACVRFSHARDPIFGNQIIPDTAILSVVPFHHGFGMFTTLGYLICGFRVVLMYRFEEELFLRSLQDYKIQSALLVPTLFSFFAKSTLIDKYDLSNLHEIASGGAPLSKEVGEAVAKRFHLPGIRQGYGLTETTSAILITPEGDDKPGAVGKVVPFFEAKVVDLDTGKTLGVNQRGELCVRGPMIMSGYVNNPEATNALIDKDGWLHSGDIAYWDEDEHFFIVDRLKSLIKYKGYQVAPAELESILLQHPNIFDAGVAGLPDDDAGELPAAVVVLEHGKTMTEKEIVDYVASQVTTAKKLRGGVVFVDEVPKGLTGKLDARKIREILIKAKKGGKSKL
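Biochemical qHTS of compounds, final roughly 60 µM downward over six points, against 10 nM purified firefly luciferase using Km concentrations of substrates (10 uM D-luciferin, 10 uM ATP) in Tris acetate pH 7.5 buffer; luminescence output.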
ELG1 DNA repair = qHTS screen for small molecules that inhibit ELG1-dependent DNA repair in human embryonic kidney (HEK293T) cells expressing luciferase-tagged ELG1; Potency, µM (series often up to 46.1 µM), without a hit: at the top dose activity change, negative = inhibition, most hits filed as inhibitors; actives 2.3% (n = 330,000); HEK293T ELG1-luciferase reporter, luminescence, 16 h; DNA damage induced by 5-fluorouridine; AID 504467, 2011; further: on the % scale 0 is the no-effect control and ±100 the full control effect; nearly all actives have a fitted effect of over 55% in size
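In this reporter screen, reduction of luminescence relative to DMSO vehicle indicated activity. Compounds and 5-fluorouridine were added together to 2,000 cells per well, incubated for 16 hr at 37 °C, then developed with ONE-Glo.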
ELG1 genotoxic = qHTS screen for small molecules that induce genotoxicity in human embryonic kidney (HEK293T) cells expressing luciferase-tagged ELG1 | AID 504466, 2011 | HEK293T ELG1-luciferase reporter, luminescence, 16 h | Potency, µM (top dose mostly 46 µM), for inactives: at the highest dose activity change, positive = activation, usual class: activators | actives 1.3% (n = 330,000); further: % of control where 0% means no effect; nearly all actives have a fitted effect of over 60% in size
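Reporter readout depends on ELG1 protein level, which increases with genetic stress. After 16 hr compound exposure at 37 °C, luciferase activity was quantified using ONE-Glo.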
SMN2 splice up = qHTS Assay for Enhancers of SMN2 Splice Variant Expression | Potency, µM (doses to about 46.1 µM), inactives show at the top dose activity change, positive = activation, most hits filed as activators | actives 2.8% (n = 210,000) | HEK293 SMN2-luciferase splicing reporter, luminescence, 30-36 h; further: % of control where 0% means no effect; nearly all actives have a fitted effect of over 55% in size
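qHTS luciferase splicing reporter: luminescence rises when SMN2 exon 7 is included in transfected HEK293 cells. Compound exposure lasted 30-36 h at 37C, with 4.5 mM final sodium butyrate as control, followed by a ONE-Glo read.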
NPC1 promoter act = qHTS Assay for NPC1 Promoter Activators | actives 2.4% (n = 320,000) | Potency, µM (highest dose often 9.22 µM), without a hit: top-dose activation, most hits filed as activators | Huh7 NPC1 promoter luciferase reporter, 24 h | AID 485313, 2010; further: % of control where 0% means no effect; nearly all actives have a fitted effect of over 60% in size
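Quantitative HTS used a cell-based reporter: Huh7 cells stably bearing the NPC1 promoter upstream of luciferase were treated with compounds for 24 h, and promoter activation was read as luminescence.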
Rab9 promoter act = qHTS Assay for Rab9 Promoter Activators; Huh7 Rab9 promoter-luciferase reporter, luminescence, 24 h; Potency, µM (highest dose often 9.22 µM), for the others: at the highest dose activation, negative = inhibition, most hits filed as activators; actives 2.8% (n = 320,000); further: % of control where 0% means no effect; nearly all actives have a fitted effect of over 60% in size
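Cells were plated at 1500 per well in reduced-serum medium with 10% FBS and left 2 h. Compound in DMSO was then added for 24 h at 37 °C. Reporter signal was read by luminescence after 10 min with luciferase detection reagent.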
An asterisk follows results filed as active; ? = inconclusive; nt = no result shown; [ ] = another dose, or the depositor's remark. Only some compounds are listed: those with a hit (about 9.4% of all), similar ones and a draw of the others. The call rests on the fitted dose curve; in most records, active means well fitted curve in the direction sought with a large enough effect; inconclusive means small, poorly fitted or top-dose-only effect, or another doubt; inactive means no such curve, though single readings can be large; an effect the other way counts as inactive or inconclusive. Potency means the concentration at half of the fitted maximal effect.

SMILES	FLuc modulator	ELG1 DNA repair	ELG1 genotoxic	SMN2 splice up	NPC1 promoter act	Rab9 promoter act
CC(C)OC(=O)Cn1nnc2c(cnn2-c2ccccc2)c1=O	16.9µM*	?	13.6%	26.0%	16.8%	18.0%
Nc1c(C(=O)CSc2nnnn2-c2ccccc2)c(=O)[nH]c(=O)n1C1CC1	nt	-1.6%	9.1%	nt	nt	nt
CC(=O)Nc1cccc(NC(=O)c2ccc(C(=O)Nc3cccc(NC(C)=O)c3)nc2)c1	3.79µM*	?	11.2%	15.9%	14.9%	17.3%
O=C(NCc1ccc2c(c1)CCO2)Nc1ccccc1	15.1µM*	?	?	nt	3.55µM*	3.16µM*
CCc1ccc(S(=O)(=O)Nc2ccc3c(c2)n(C)c(=O)c(=O)n3C)cc1	-6.7%	nt	nt	nt	nt	nt
CCc1ccc2nc(N(Cc3cccnc3)C(=O)Cc3ccccc3)sc2c1	-11.2%	nt	nt	nt	nt	nt
Cc1ccc2c(=O)cc(C(=O)Nc3sc4c(c3C(=O)NCC3CCCO3)CCCC4)oc2c1C (stereo not given)	1.1%	nt	nt	-7.9%	nt	nt
Cc1ccc(NC(=O)[C@H](Cc2ccccc2)N2Cc3ccccc3C2=O)cc1	2.2%	nt	nt	-3.0%	nt	nt
O=C(/C=C/c1ccccc1)OCC(=O)c1c[nH]c2ccccc12	nt	-9.0%	-2.3%	nt	nt	nt
CCCC(=O)N1CCN(c2ccc(NC(=O)c3ccc4c(c3)OCCO4)cc2)CC1	-6.7%	?	-10.6%	nt	-5.8%	-0.9%
N/C(=N\OC(=O)c1ccc2c(c1)OCO2)c1cccc([N+](=O)[O-])c1	0.426µM*	?	?	-9.3%	6.8%	?
c1ccc(Nc2scc(-c3ccccc3)[n+]2Cc2ccco2)cc1	16.9µM*	?	?	-7.2%	-4.0%	?
O=C(O)/C=C\c1cn(-c2ccccc2)nc1-c1cc2ccccc2o1	13.5µM*	?	8.4%	10.7%	-1.0%	-2.0%
Cn1c(CNc2nc3ccccc3n2C)nc2ccccc21	?	?	9.5%	?	3.55µM*	?
COc1cccc(-c2nn(C)c3sc(C(=O)N4CCOCC4)cc23)c1	-10.3%	18.4µM*	-2.2%	15.1%	0.6%	-1.0%
COc1ccc(-c2cc(C(=O)NCCc3ccccc3)c3cc(C(C)C)ccc3n2)cc1	-13.2%	nt	nt	nt	nt	nt
O=C(Cc1ccccc1[N+](=O)[O-])NNC(=O)Nc1ccc2c(c1)OCO2	0.4%	0.3%	0.6%	nt	0.2%	-1.4%
Cc1nn(C)c(C)c1S(=O)(=O)N(CC(=O)N1CCN(c2ccccc2)CC1)c1ccc(C(C)C)cc1	-6.8%	nt	nt	-0.5%	nt	nt
CCOc1ccc(/C=C2/SC(=S)N(C(C(=O)O)c3ccccc3)C2=O)cc1OCC (stereo not given)	?	19.9%	-0.6%	-13.5%	-1.9%	-3.2%
COc1ccc(OC)c(CCNC(=O)c2nn(C)c3c2CSc2ccccc2-3)c1	4.5%	nt	nt	nt	nt	nt
COc1ccccc1C1Nc2c(sc3nc(C)cc(C)c23)C(=O)N1c1ccccc1 (stereo not given)	?	nt	nt	12.6µM*	nt	nt
COc1ccc(OCc2cc(C(=O)N(C)Cc3nnc(C)o3)no2)c(Cl)c1	8.49µM*	?	?	nt	3.16µM*	3.55µM*
Cc1nc(-c2ccc(S(=O)(=O)NCc3cccnc3)s2)cs1	5.4%	?	-6.2%	nt	0.5%	-3.6%
O=c1c2[nH]c3ccccc3c2ncn1C1CCCCC1	?	?	?	1.6%	4.47µM*	?
